This is a sample that favours compounds with a hit; in the whole collection about 32% have one here.
CYP2C19 inh: blockers of cytochrome P450 2C19 activity – biochemical, luminescence, ADME assay, primary screen. CYP2C19 Supersomes, luciferin-H EGE luminescence, 30 min. inhibition, % at 5 µM. 21% of 96,000 active. AID 778, 2007;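 active = CYP2C19 inhibition above a set limit at 5 µM in the primary screen, cut at about 50% in these data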;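 also: plate controls were negative control wells for no effect and 2.5 mM tranylcypromine positive control for full effect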
Target sequence (P33261 whole entry, looked up): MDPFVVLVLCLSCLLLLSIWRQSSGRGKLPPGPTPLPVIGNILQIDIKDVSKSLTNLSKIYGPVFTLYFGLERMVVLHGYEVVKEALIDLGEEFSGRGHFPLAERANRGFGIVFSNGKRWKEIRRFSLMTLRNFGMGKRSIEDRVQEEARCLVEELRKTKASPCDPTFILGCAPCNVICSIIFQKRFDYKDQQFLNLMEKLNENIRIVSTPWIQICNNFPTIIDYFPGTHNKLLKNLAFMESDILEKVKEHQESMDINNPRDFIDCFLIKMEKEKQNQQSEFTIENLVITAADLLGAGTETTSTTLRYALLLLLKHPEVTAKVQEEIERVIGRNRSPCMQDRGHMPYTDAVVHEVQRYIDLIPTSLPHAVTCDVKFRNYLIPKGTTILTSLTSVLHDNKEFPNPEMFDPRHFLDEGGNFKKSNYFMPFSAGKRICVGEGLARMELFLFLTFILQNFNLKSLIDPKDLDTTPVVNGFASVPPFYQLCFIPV
PostGolgi ctrl: growth inhibition of yeast control strain, primary screen, counter-screen for post-Golgi transport modulator project; efflux-deficient yeast background strain, growth absorbance A615, 16 h; inhibition, % at 10 µM; 5% of 98,000 active; AID 738, 2007
CYP2C9 activ: human CYP2C9 activators, primary screen, biochemical, luminescence; Cytochrome P450 2C9 (Homo sapiens), P11712; recombinant CYP2C9, luciferin-H conversion; hits give high values; factor 1 = untreated enzyme, 0 = blocked; activation factor at 5 µM; 1.4% of 96,000 active;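 active = activation factor of 2 or more for CYP2C9 at a 5 µM dose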;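 also: 0 = sulfaphenazole-blocked wells and 1 = vehicle-only wells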
CYP2C19 act: human CYP2C19 activators, primary screen, biochemical, luminescence. recombinant CYP2C19, luciferin-H EGE luminescence; hits give high values; 0 = fully inhibited enzyme, 1 = untreated enzyme. Cytochrome P450 2C19 (Homo sapiens), P33261. 96,000 tested, under 10 active. activation factor at 5 µM;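 active = activation factor of at least 2 at 5 µM in the primary screen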;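 also: 0 = wells with 2.5 mM tranylcypromine and 1 = vehicle-only wells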
CYP2C9 inhib: blockers of cytochrome P450 2C9 activity – biochemical, luminescence, ADME assay, primary screen | P11712 | CYP2C9 Supersomes, luciferin-H conversion | inhibition, % at 5 µM | 20% of 96,000 active | AID 777, 2007;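 active = blocking of liver enzyme CYP2C9 beyond about 50% at 5 µM, limit read from the data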
PostGolgi yeast: phenotypic screen on post-Golgi transport, primary screen. post-Golgi transport phenotypic cell assay. 0.9% of 98,000 active. inhibition, % at 10 µM;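 also: yeast cells grown in 1536-well plates; yeast grown about 18 h at 30C before absorbance read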
* hit, by the source's call; x = no result given. Rule as the data show it, unless noted: active = inhibition above about 30%; inactive = the rest.

SMILES	CYP2C19 inh	PostGolgi ctrl	CYP2C9 activ	CYP2C19 act	CYP2C9 inhib	PostGolgi yeast
Cc1cc(N2CCOCC2)nc(-c2ccc([N+](=O)[O-])cc2)n1	21.5	9.6	0.9	0.8	12.0	-0.3
c1ccc(CNC2=NCCC2)nc1	-0.6	-5.7	1.1	1	-6.2	-3.2
COc1cc(NC(=S)NC(=O)c2ccccc2C)ccc1NC(=O)c1cccs1	7.1	6.0	0.7	0.9	34.6	-17.5
CCC1CCCCN1CCCn1c(=S)[nH]c2ccccc2c1=O (stereo not drawn)	5.9	1.5	0.9	0.9	10.1	-3.2
C=CCOn1c(=O)c(=O)n(OCc2ccccc2)c2ccccc21	96.6*	7.5	1	0	-4.4	14.2
CCOC(=O)N1CCC(NC(=O)C(NS(=O)(=O)c2ccc3c(c2)CCN3C(C)=O)C(C)C)CC1 (stereo not drawn)	-5.2	-2.5	1.1	1.1	-6.5	-0.2
N#Cc1ccccc1Cn1c(=O)n(Cc2ccc(C(=O)NCc3ccco3)cc2)c(=O)c2ccccc21	x	4.3	x	x	x	4.2
O=S(=O)(NCCN1CCCC1)c1cccc2cccnc12	-2.3	2.4	1.4	1	-36.6	-7.3
Cn1c2ccccc2c2cc(C(=O)N3CCOCC3)sc21	23.8	0.3	2.5*	0.8	-148.5	15.9
O=C(COC(=O)c1cccs1)Nc1ccccc1	56.7*	7.3	0.9	0.4	14.5	5.0
O=C(c1ccc2nc3ccccc3c(=O)n2c1)N1CCN(Cc2ccc3c(c2)OCO3)CC1	24.7	7.6	0.5	0.8	52.9*	5.3
CCCNC(=O)c1c[nH]c2ccc(S(=O)(=O)N(C)c3ccc(OCC)cc3)cc2c1=O	44.6	-3.7	0.2	0.6	82.8*	-2.7
CCOc1ccc(-c2nnc3ccc(SCC(=O)NCc4ccco4)nn23)cc1	2.4	-6.9	0.6	1	43.0	-5.6
COc1ccc(OC)c(CNC(=O)C2CCN(S(=O)(=O)N3CCCC3)CC2)c1	2.5	2.7	1.2	1	-19.6	6.5
O=C(c1cccc(S(=O)(=O)N2CCCC2)c1)N1CCN(c2ccccc2)CC1	67.3*	2.3	0.6	0.3	42.8	5.9
c1ccc(C2Nc3ccccc3-c3nc4ccccc4n32)cc1 (stereo not drawn)	46.7	1.2	0.3	0.5	71.1*	0.2
CCCc1nc2ccccc2c(C(=O)OCC(=O)Nc2cccc(S(=O)(=O)N3CCOCC3)c2)c1CC	46.5	4.4	0.6	0.5	43.7	-2.2
Cc1ccc(Oc2cc(C)nc(-c3ccccc3O)n2)cc1	76.3*	10.4	0.2	0.2	78.8*	-5.2
Cc1ccc(S(=O)(=O)NCC2CCC(C(=O)NCc3ccco3)CC2)cc1 (stereo not drawn)	53.5*	6.6	0.5	0.5	45.9	-12.0
O=C(c1ccccc1)c1ccc(CN2C(=O)c3ccccc3C2=O)o1	90.8*	22.5	0.2	0.1	85.0*	1.2
COc1ccc(CCNC(=O)C(C)Sc2ccccc2)cc1OC (stereo not drawn)	56.0*	-9.8	0.4	0.4	63.8*	-2.6
O=C(O)CCC(=O)N1CCN(c2ccccn2)CC1	0.9	10.5	1	1	-0.8	2.8
COC(=O)N1CCN(c2ccc(Cl)c(Cl)c2)CC1	66.3*	-2.0	0.7	0.3	28.3	4.7
CCOC(=O)N1CCN(c2nc(C)c3c(n2)CC(C)CC3=O)CC1 (stereo not drawn)	39.0	2.9	0.5	0.6	52.3*	12.7
Cc1ccccc1Cn1nnc(C(=O)Nc2cccc(C)c2C)c1N	54.3*	25.7	1.4	0.5	-35.4	1.1
SMILES	CYP2C19 inh	PostGolgi ctrl	CYP2C9 activ	CYP2C19 act	CYP2C9 inhib	PostGolgi yeast
CC(C)N(CCc1ccncc1)C(=O)Nc1ccc(Cl)c(Cl)c1	99.5*	90.3*	0	0	99.2*	91.1*
Cc1cc(-c2nnc(-c3cc4ccccc4oc3=O)o2)c(C)n1-c1ccccc1	6.0	-1.1	0.9	0.9	7.2	3.4
O=C(Nc1cccc(-c2nc3cc(Cl)ccc3o2)c1)C1CCCO1 (stereo not drawn)	48.1	7.6	0.3	0.5	71.0*	13.1
COC(=O)c1ccc(C(=O)OC)c(NC(=O)COC(=O)C2CC2C)c1 (stereo not drawn)	77.7*	4.5	0.2	0.2	79.7*	3.5
CCN(CCO)c1nc(SC)nc2c1sc1nc(-c3ccco3)c3c(c12)CCC3	21.5	11.5	0.8	0.8	25.0	1.1
Cc1ccnc(Sc2ccc([N+](=O)[O-])cc2[N+](=O)[O-])n1	77.2*	6.5	1	0.2	4.3	1.8
COc1ccc(Br)cc1CNC(=O)C1CCN(S(=O)(=O)N2CCCCC2)CC1	23.1	14.2	2.2*	0.8	-119.2	4.5
COc1ccc(-c2nnc(SCCC(=O)O)n2-c2ccccc2)cc1OC	0.4	4.2	0.9	1	10.2	-1.5
Cc1cc(C)nc(N2CCCC(C(=O)NC(C)CCc3ccco3)C2)n1 (stereo not drawn)	73.9*	7.0	0.4	0.3	58.7*	1.6
CCOC(=O)C(NC(=O)CC)C(O)c1cccc([N+](=O)[O-])c1 (stereo not drawn)	5.0	-0.5	1	0.9	-2.8	-4.5
CCCS(=O)(=O)N1CCN(C(=O)COc2ccccc2)CC1	58.8*	8.4	0.8	0.4	15.1	-0.3
CCOC(=O)c1cccc(NC(=O)CSc2nnc(CNc3ccc(C)cc3)n2CC)c1	65.7*	6.8	0.3	0.3	70.2*	20.4
COc1ccc(OCCCC(=O)NC(C)c2ccccc2)cc1 (stereo not drawn)	56.9*	27.3	1.4	0.4	-36.0	-0.8
COC(=O)C1=C(C)N(C2CCCC2)C(=O)C1(NC(C)=O)C(F)(F)F (stereo not drawn)	-18.6	-3.8	1.2	1.2	-16.6	-1.6
COc1ccccc1-c1nnc2n1N=C(C)CS2	14.6	3.3	1	0.9	-1.0	15.1
Cc1c(C)[n+](=O)c2c(n1[O-])CCCCC2	-4.4	7.3	0.9	1	12.2	-6.4
Cc1[nH]c2ccccc2c1C(=O)CN1CCCC1	29.7	7.8	0.6	0.7	39.0	8.4
COc1ccc(Cl)c(NCCC(=O)O)c1	x	-5.8	x	x	x	0.0
COc1cc(O)oc1C=Nc1ccc(Cl)cc1	20.1	1.4	0.8	0.8	17.5	-3.1
Cc1nc(-c2coc3c(CN(C)C)c(O)ccc3c2=O)cs1	3.1	-1.5	0.9	1	5.2	0.0
N#Cc1c2n(c3c(=O)n(CC(=O)c4ccc(Br)cc4)cnc13)CCCC2	53.4*	2.4	0.9	0.5	13.5	1.1
O=P1(c2ccccc2)C=Cn2c1cc1c2CCCC1 (stereo not drawn)	x	7.1	x	x	x	-8.2
COc1ccc(-c2nnc3ccc(SC)nn23)cc1	1.6	4.0	0.9	1	14.7	2.4
